Source: ChEMBL document CHEMBL3988442, “University of Dundee, Small-Polar-MMV Screening Library” (2021)
In all, about 69,000 compounds went through this assay and about 1,000 (1.4%) showed an effect of 50% or more. Many of the other results were omitted from the sample, so strong results are more common in it than they were.

System: Leishmania donovani
Assay: Leishmania intramacrophage assay
Format: functional, organism-based
Set-up: scale not given: in the data most compounds retested in dose-response had high values

With CCNc1cc2c(nn1)CCN(C(=O)c1ccc3cc[nH]c3c1)C2 the “Percent Effect” value (30 µM, 30.03 µM) was 18.46%.

In the case of COc1cccc(-c2noc(-c3ccc(NCCCO)nc3)n2)c1OC, the “Percent Effect” value (30.3 µM, […]) is reported as 59.5%.

With CN(C)CCN(C)c1ccc(-c2nc(COc3ccccc3)no2)cn1 the “Percent Effect” value (30.3 µM, […]) was 42.47%.

With CC(C)(CO)Nc1ccc(-c2nc(-c3ccccc3F)no2)cn1 the “Percent Effect” value (30.3 µM, […]) was -6.29%.

For CSCC[C@@H](CO)Nc1ccc(-c2nc(-c3ccccc3F)no2)cn1, the “Percent Effect” value (30.3 µM, […]) was -35.38%.

For CN(C)CCNc1ccc(-c2nc(COc3ccccc3)no2)cn1, the “Percent Effect” value (30.3 µM, […]) was 58.19%.

With CN(C)CCNc1ccc(-c2nc(-c3ccccc3F)no2)cn1 the “Percent Effect” value (30.3 µM, […]) was 51.45%.

With OC[C@@H]1CCCN1c1ccc(-c2nc(COc3ccccc3)no2)cn1 the “Percent Effect” value (30.3 µM, […]) was -6.4%.

CNCCNc1ccc(-c2nc(-c3cccc(OC)c3OC)no2)cn1 was tested, and the “Percent Effect” value (30.3 µM, […]) was 11.62%.

In the case of COc1cccc(-c2noc(-c3ccc(NCCCN)nc3)n2)c1OC, the “Percent Effect” value (30.3 µM, […]) is reported as 10.02%.

With Cc1nc(C)n(CC2CCCN(Cc3ccc(C(N)=O)cc3)C2)n1 (configuration not stated) the “Percent Effect” value (30 µM, 30.03 µM) was -3.523%.

In the case of Cc1ccc(F)c2c1N(C(=O)c1cn(CC(=O)N(C)C)nn1)CCC2, the “Percent Effect” value (30.3 µM, […]) is reported as -28.86%.

For CCCSCC(=O)NS(=O)(=O)c1ccc2c(c1)OCCO2, the “Percent Effect” value (30 µM, 30.03 µM) was 12.46%.

O=C(O)C(F)(F)F.O=C(O)C(F)(F)F.c1c(CN2CCCC2)nc2n1CCN(C1CCOCC1)C2 was tested, and the “Percent Effect” value (30.3 µM, […]) was 25.13%.

For CC(C)NC(=O)C1(Cc2ccccc2-c2ccccc2)CCCNC1 (configuration not stated), the “Percent Effect” value (30.3 µM, […]) was 40.16%.

In the case of CC(C)NC(=O)C1(Cc2ccccc2-c2cncnc2)CCCNC1 (configuration not stated), the “Percent Effect” value (30.3 µM, […]) is reported as 16.97%.

Cc1ccc(-c2ccccc2CC2(C(=O)NC(C)C)CCCNC2)cc1 (configuration not stated) was tested, and the “Percent Effect” value (30.3 µM, […]) was 53.92%.

CC(C)(C)C(O)CN1CCN(C(=O)c2cccc3ncccc23)CC1 (configuration not stated) was tested, and the “Percent Effect” value (30 µM, 30.03 µM) was 14.67%.

In the case of Cc1cc(NCc2cn(C)nc2-c2cccnc2)n(C)n1, the “Percent Effect” value (30.3 µM, […]) is reported as -18.07%.

In the case of O=C1NCCCc2[nH]c(-c3nc(C4CC4)no3)nc21, the “Percent Effect” value (30.3 µM, […]) is reported as 0.06758%.

For Oc1cc(CCC2CCCCN2)cc(-c2ccncc2)c1 (configuration not stated), the “Percent Effect” value (30 µM, 30.03 µM) was 12.39%.

In the case of Oc1cc(CCC2CCCCN2)cc(-c2cccnc2)c1 (configuration not stated), the “Percent Effect” value (30.3 µM, […]) is reported as 51.21%.

With Nc1ccc(-c2cc(O)cc(CCC3CCCCN3)c2)cn1 (configuration not stated) the “Percent Effect” value (30.3 µM, […]) was 30.15%.

In the case of CC[C@@H](C)[C@H](NC(=O)NC1CCS(=O)(=O)C1)C(=O)NCc1ccncc1 (some centres not stated), the “Percent Effect” value (30.3 µM, […]) is reported as -5.4%.

With CCNC(=O)CN(CC)S(=O)(=O)c1c(Br)cc2[nH]c(=O)oc2c1Cl the “Percent Effect” value (30.3 µM, […]) was 26.48%.

With CNC(=O)CN(C)S(=O)(=O)c1c(Br)cc2[nH]c(=O)oc2c1Cl the “Percent Effect” value (30.3 µM, […]) was 30.57%.

For COC(=O)C(C)CN(C)S(=O)(=O)c1c(Br)cc2[nH]c(=O)oc2c1Cl (configuration not stated), the “Percent Effect” value (30.3 µM, […]) was 53.15%.

In the case of COc1cc(OC)c(-c2nc3c([nH]2)c(C2CC2)nn3C)cc1OC, the “Percent Effect” value (30.3 µM, […]) is reported as 40.91%.

In the case of CC(C)c1ncncc1C(=O)NCCN1CCOCC1, the “Percent Effect” value (30.3 µM, […]) is reported as -51.02%.

With Cc1ccc(CC(=O)Nc2cc(C(C)C)n[nH]2)cn1 the “Percent Effect” value (30 µM) was 62.25%.

For Cc1ccc(C(=O)Nc2cc(C(C)C)n[nH]2)cn1, the “Percent Effect” value (30 µM, 30.03 µM) was -3.681%.

CC(C)c1cc(NC(=O)c2ccncc2)[nH]n1 was tested, and the “Percent Effect” value (30 µM) was -9.457%.

For CC(C)c1cc(NC(=O)c2ccc([S+]([O-])C(C)C)cc2)[nH]n1 (configuration not stated), the “Percent Effect” value (30 µM) was 33.29%.

In the case of CC(C)c1cc(NC(=O)c2ccc(C(=O)NC(C)(C)C)cc2)[nH]n1, the “Percent Effect” value (30 µM, 30.03 µM) is reported as 58.67%.

With CC(C)c1cc(NC(=O)c2cccnc2)[nH]n1 the “Percent Effect” value (30 µM) was 2.786%.

CC(=O)N1CCC(NC(=O)Cc2nc3nc(C)cc(C)n3n2)CC1 was tested, and the “Percent Effect” value (30.3 µM, […]) was 9.867%.

With O=C(c1ccc(CN2CCCCC2)cc1)N1Cc2cnn(CCO)c2C1 the “Percent Effect” value (30.3 µM, […]) was 4.685%.

For COCCNC(=O)Nc1ccc(-c2nc(C(C)C)no2)cc1, the “Percent Effect” value (30.3 µM, […]) was -5.463%.

In the case of COc1c(C2CCCN2c2ncnc3c2CCC3)c(C)nn1C (configuration not stated), the “Percent Effect” value (30.3 µM, […]) is reported as 55.59%.

With Cc1nn(C)c(C)c1C1CCCN1c1ncnc2c1CCC2 (configuration not stated) the “Percent Effect” value (30.3 µM, […]) was 30.84%.

With Cc1nn(C)c(Cl)c1C1CCCN1c1ncnc2c1CCC2 (configuration not stated) the “Percent Effect” value (30.3 µM, […]) was -27.23%.

For O=C(CN1CCSCC1c1ccccc1)N1CCCC1 (configuration not stated), the “Percent Effect” value (30.3 µM, […]) was -14.01%.

In the case of O=c1ccc(-c2cccs2)nn1CN1CCCCCC1, the “Percent Effect” value (30 µM, 30.03 µM) is reported as 13.2%.

Cc1cc(N2CCC(O)(CN(C)C)C2)c2cc3c(cc2n1)OCO3 (configuration not stated) was tested, and the “Percent Effect” value (30.3 µM, […]) was -1.24%.

COc1ccc(CN2Cc3cn(C)nc3C(COCC3CC3)C2)cc1 (configuration not stated) was tested, and the “Percent Effect” value (30.3 µM, […]) was 16.82%.

Cn1cc(CN2Cc3cn(C)nc3C(COCC3CC3)C2)cn1 (configuration not stated) was tested, and the “Percent Effect” value (30.3 µM, […]) was 53.65%.

Cn1cc2c(n1)C(COCC1CC1)CN(Cc1ccsc1)C2 (configuration not stated) was tested, and the “Percent Effect” value (30.3 µM, […]) was -18.37%.
